High-throughput results: PubChem, National Center for Advancing Translational Sciences (NCATS)
This is a sample that favours compounds with a hit; in the whole collection about 7.9% have one here.
MCF10A rerep: A quantitative high throughput screen for small molecules that induce DNA re-replication in MCF 10a normal breast cells; MCF 10A DNA re-replication, Hoechst nuclear intensity, 48 h; Potency, µM (top dose mostly 46.1 µM), for inactives: at the highest dose activity, positive = re-replication, actives largely listed as activators; 350,000 tested, 2.9% active; AID 624296, 2012; also: % of control where 0% means no effect; nearly all actives have a fitted effect of over 50% in size
SW480 rereplic: A quantitative high throughput screen for small molecules that induce DNA re-replication in SW480 colon adenocarcinoma cells; SW480 DNA re-replication, Hoechst DNA content imaging, 48 h; Potency, µM (series often up to 46.1 µM), for inactives: top-dose re-replication activation, usual class: activators; 340,000 tested, 1.8% active; also: % of control where 0% means no effect; nearly all actives have a fitted effect of over 55% in size
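250 cells/well; 23 nL cpd via pin tool; 48 hr, 37 C, 5% CO2; Hoechst 40 min; imager read of total nuclear intensity, ex 405/em 500-530 nm.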
HT1080 IDH1KD tx: qHTS for induction of synthetic lethality in tumor cells producing 2HG: qHTS for the HT-1080-IDH1KD cell line. HT-1080 IDH1 knockdown viability, ATP luminescence, 48 h. AID 686971, 2013. Potency, µM (top dose mostly 46.1 µM), inactives show top-dose activity, negative = toxicity, hits mostly cytotoxic. 360,000 tested, 2% active;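 also: 0% = DMSO wells and -100% = cell-free medium wells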
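Knockdown cells (IDH1KD HT-1080) received compounds 2 h after plating at 750 cells/well and were kept 48 h at 37 °C in 5% FBS RPMI. A CellTiter-Glo luminescence read gave % activity for curve fitting.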
HT1080-NT tox: qHTS for induction of synthetic lethality in tumor cells producing 2HG: qHTS for the HT-1080-NT fibrosarcoma cell line | HT-1080-NT fibrosarcoma viability, CellTiter-Glo ATP luminescence, 48 h | Potency, µM (series often up to 46.1 µM), inactives show at the top dose activity, negative = less viability, most hits filed as cytotoxic | 360,000 tested, 1.6% active;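 also: NT is the 2HG producing partner of a matched IDH1 knockdown line; 0% = DMSO-treated cells and -100% = media-only wells without cells; nearly all actives have a fitted effect of over 55% in size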
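Viability of the 2HG-overproducing fibrosarcoma line after 48 hours of compound exposure at 37 degrees C was determined by luminescence with CellTiter-Glo, and concentration-effect curves were then fitted and categorized.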
KB-V1 MDR tox: qHTS assay for MDR1-selective chemotherapeutics: Primary screen using the drug-selected MDR subline cells KB-V1; KB-V1 MDR cells viability, CellTiter-Glo, 72 h; Potency, µM (titrated, usually from 46.1 µM), usual class: cytotoxic; 400,000 tested, 3.4% active; AID 1347076, 2019; also: % is scaled to controls: 0 for no effect and ±100 for the full control effect; nearly all actives have a fitted effect of over 60% in size
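KB-V1 MDR subline cells in DMEM (phenol-red free, 10% FBS) exposed to compounds in qHTS concentration series for 72 h at 37 degrees C. Viability read by CellTiter-Glo luminescence; concentration-effect curves fitted after normalization and correction.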
KB-3-1 cytotox: qHTS assay for MDR1-selective chemotherapeutics: Primary screen using the parental adenocarcinoma cell KB-3-1 | 400,000 tested, 1.4% active | Potency, µM (titrated, usually from 46.1 µM), usual class: cytotoxic | KB-3-1 viability, CellTiter-Glo ATP luminescence, 72 h | AID 1347075, 2019; also: % is scaled to controls: 0 for no effect and ±100 for the full control effect; nearly all actives have a fitted effect of over 60% in size
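Luminescent ATP read-out (CellTiter-Glo) measures survival of drug-naive KB-3-1 cells after 72 h compound exposure at 37 °C. Titration series was screened from lowest to highest concentration, with DMSO vehicle plates as background controls.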
Active calls of the source: *; i = inactive; ? = inconclusive; / = no result given; ! = a repeat was not active; [ ] = another dose, or the depositor's remark. Calls follow the shape of the dose curve; as a rule, active = well fitted curve in the direction sought with a large enough effect; inconclusive = small, poorly fitted or top-dose-only effect, or another doubt; inactive = no such curve, though single readings can be large; an effect the other way counts as inactive or inconclusive. Potency is read from the fitted curve at half-maximal effect.

SMILES	MCF10A rerep	SW480 rereplic	HT1080 IDH1KD tx	HT1080-NT tox	KB-V1 MDR tox	KB-3-1 cytotox
CC(C)Oc1ccccc1C1CC(=O)Nc2cc3c(cc21)OCO3 (configuration not stated)	0.52µM*	?	1.8µM*	3.7µM*	1.3µM*	2.6µM*
CSc1ccc(Cn2c(C)c(C(=O)NCc3cccc(Cl)c3)sc2=O)cc1	/	/	?	-17%	9.2µM*	i
O=C(NCc1ccccc1)[C@]1(C(F)(F)F)C[C@H](CCc2ccccc2)CCCO1	1.8µM*	-4%	2%	0%	i	i
CC(C)CCN(Cc1ccco1)C(=O)c1cc2c(Cl)nc3ccccc3c2s1	/	/	/	/	?	i
CCC(Sc1nnc(-c2ccc(OC)cc2)c(-c2ccc(OC)cc2)n1)C(=O)Nc1cccc(OC)c1 (configuration not stated)	/	/	/	/	i	i
O=C(COc1ccccc1[N+](=O)[O-])N(Cc1ccco1)c1ccccn1	/	/	/	/	i	i
CN(c1ccccc1)S(=O)(=O)c1cccc(NC(=O)COc2cccc([N+](=O)[O-])c2)c1	1%	-2%	0%	1%	18µM*	i
CCCCN1C(=O)C(CC(=O)NCCN2CCOCC2)CC(C(=O)N2CCCCCC2)=C1C (configuration not stated)	/	/	7%	7%	i	i
Fc1ccc(NCc2nnc3n2CCCCC3)cc1Cl	/	/	/	/	i	i
COc1c(-c2ccc(O)cc2)oc2cc(O)cc(O)c2c1=O	6%	9%	-2%	0%	i	i
COc1ccc(CNC(=O)CN2C(=O)c3cccnc3Oc3ccc(C)cc32)cc1	/	/	/	/	i	i
CSc1cccc(NC(=O)Cn2c(=O)n(Cc3ccccc3)c(=O)c3sc4ccccc4c32)c1	/	/	/	/	i	i
O=[N+]([O-])c1ccc(S(=O)(=O)CC2CSc3nc4ccccc4n32)cc1 (configuration not stated)	12%	?	-10%	0%	2.6µM*	1.8µM*
O=C(N/N=C/c1cc(Cl)cc([N+](=O)[O-])c1O)c1cccc(S(=O)(=O)N2CCOCC2)c1	13%	0%	?	16µM*	?	?
CCOC(=O)c1cc2c(=O)n3ccccc3nc2n(C(C)C)c1=NC(=O)C(C)(C)Oc1ccc(Cl)cc1	/	/	/	/	i	i
O=C(CCN1C(=O)c2ccccc2C1=O)N1CCN(Cc2ccccc2)CC1	0%	-6%	1%[9.24 µM]	-7%	i	i
COc1ccc2c(C)c(CCC(=O)NCc3ccc(Cl)cc3)c(=O)oc2c1C	/	/	/	/	i	i
O=C(O)C1CCC(=O)N1Cc1ccc(F)cc1 (configuration not stated)	16µM*	10%	13%	0%	i	i
Cc1cccc(/C=C/c2onc(C)c2S(=O)(=O)N2CCC(C(=O)N3CCC(C)CC3)CC2)c1	?	13%	9%	24%	?	16µM*!
COc1cccc(NC(=O)C(Cc2ccccc2)NS(=O)(=O)c2ccc3c(c2)oc(=O)n3C)c1 (configuration not stated)	/	/	/	/	i	i
COc1cccc(C(NC(C)=O)c2ccc3cccnc3c2O)c1 (configuration not stated)	?	0.65µM*	?	-9%	i	3.7µM*
Cc1c(C(=O)N2CCOCC2)sc2nc(-c3ccccc3)cn12	-12%	-9%	5%	8%	23µM*	i
Cc1ccc(C(C(=O)NCc2ccco2)N(C(=O)CNC(=O)c2cccs2)c2c(C)cccc2C)cc1 (configuration not stated)	18µM*	?	12%	12%	i	i
CCOC(=O)c1c(C)[nH]c(C(=O)OCC(=O)NCc2ccc(OC)c(OC)c2)c1C	23%	19%	?	-29%	21µM*	?
CCN(CCNC(=O)C1CCN(Cc2nc(-c3ccc(Cl)cc3)oc2C)CC1)c1ccccc1	?	?	?	?	7.3µM*	i
SMILES	MCF10A rerep	SW480 rereplic	HT1080 IDH1KD tx	HT1080-NT tox	KB-V1 MDR tox	KB-3-1 cytotox
CCCc1sc(N/N=C/c2ccccn2)nc1-c1ccc(F)cc1	0%	-6%	3.2µM*	2.8µM*	10µM*	?
COC(=O)c1sccc1S(=O)(=O)N(CC(=O)Nc1cc(C)cc(C)c1)c1ccc(Cl)cc1	/	/	/	/	i	i
COc1nc(Nc2ccc([N+](=O)[O-])cc2)nc(NC(C)C)n1	2%	-8%	6%	3%	12µM*	i
CCCNCC1C(Oc2ccc(Cl)cc2)C(=O)N1c1ccccc1C (configuration not stated)	2%	-3%	-15%	-23%	i	i
Cc1nc(NC(=S)NC(=O)c2cncc(Br)c2)ccc1Br	0%	7%	4%	2%	3.7µM*	?
COc1ccc(-c2nnc(SCC(=O)Nc3cccc(C(F)(F)F)c3)nc2-c2ccc(OC)cc2)cc1	/	/	/	/	?	i
O=C(NNC(=S)Nc1ccccc1)c1cc(-c2cccnc2)nc2ccccc12	-2%	-2%	-6%	5%	i	i
COc1ccc(C2C=C(c3ccccc3)Nc3nc(NC(=O)c4cccc([N+](=O)[O-])c4)nn32)cc1 (configuration not stated)	/	/	/	/	i	i
Cn1c(=O)n(CC(=O)O)c(=O)c2c1nc1n2CCCN1CCc1ccccc1	5%	-2%	-2%	-3%	i	i
Cc1cc(NC(=O)c2ccc3c(c2)OCO3)ccc1NC(=O)c1ccco1	-16%	2%	18µM*	?	?	?
CCOC(=O)c1c(C)c(-c2ccccc2)n(CC(=O)NCc2ccccc2)c1C	/	/	/	/	i	i
COc1ccc(-c2ccccc2)cc1NCc1ccc(OC)c(OC)c1	11%	-7%	7%	10%	16µM*	i
O=C(COc1ccc2c(-c3ccccc3)cc(=O)oc2c1)NCc1ccccn1	3%	-13%	8%	6%	i	i
O=[N+]([O-])c1ccc(NN=Cc2cccc3ccccc23)nc1	?	3.3µM*	24%	2%	i	?
CCOCCCNC(=S)NCCCNc1nc2c(C)c(C)ccc2cc1C#N	18µM*	21µM*	?	?	?	i
CCOC(=O)CNC(=O)c1cc2c(=O)n(CC)c3ccccc3c2s1	/	/	/	/	i	i
Cn1c(=N)n(CC(O)c2cccc3ccccc23)c2ccccc21 (configuration not stated)	16%	?	-9%[9.24 µM]	23µM*	?	?
